Screens deposited in PubChem by National Center for Advancing Translational Sciences (NCATS).
JMJD2A Tudor: blocks the human JMJD2A Tudor domain | AlphaScreen JMJD2A-Tudor / H3K4me3 peptide binding | Potency, µM (top dose mostly 114 µM), most hits filed as inhibitors | 390,000 compounds, 4.4% hits | AID 504339; note: nearly all actives have a fitted effect of over 50% in size
G9a inh: G9a (human) methyltransferase inhibition; Q96KQ7; G9a H3K9 monomethylation, AlphaScreen, 2 h; Potency, µM (titrated, usually from 102 µM), most hits filed as inhibitors; 350,000 compounds, 8.8% hits; AID 504332; note: nearly all actives have a fitted effect of over 75% in size
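Quantitative HTS format: methyltransferase activity on a biotin-tagged H3K9 peptide is measured by AlphaScreen, using a rabbit anti-monomethyl-H3K9 antibody with streptavidin donor and anti-IgG acceptor beads. Final levels are 20 nM enzyme, 500 nM peptide, 20 uM SAM; 2 h RT.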
TDP1 block: inhibitors of human tyrosyl-DNA phosphodiesterase TDP1; 350,000 compounds, 0.28% hits; recombinant TDP1, AlphaScreen DNA substrate cleavage; Q9NUW8; Potency, µM (titrated, usually from 130 µM), most hits filed as inhibitors; note: nearly all actives have a fitted effect of over 40% in size
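Signal: AlphaScreen proximity between streptavidin donor and anti-FITC acceptor beads on intact substrate. Reaction: Tdp1 1 nM, substrate 15 nM final, 5 min RT after 15 min compound preincubation.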
Sfp PPTase inh: blocks B. subtilis Sfp PPTase activity | Biochemical Sfp PPTase activity, qHTS | Potency, µM, hits mostly inhibitors | 310,000 compounds, 3.5% hits | Q9F4F7;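 note: the enzyme is Sfp with the accession as filed and its product quenches rhodamine fluorescence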
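After 15 min at room temperature with compound, 15 nM Sfp received 5 uM rhodamine-CoA plus 12.5 uM BHQ-2-ybbR (50 mM Hepes pH 7.6, 10 mM MgCl2). Rate came from the fluorescence difference over 30 min, ex 525/em 598 nm.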
BAZ2B block: BAZ2B (human) inhibition; Q9UIF8; AID 504333; Potency, µM (doses to about 114 µM), hits mostly inhibitors; 360,000 compounds, 4.4% hits; AlphaScreen BAZ2B-H3K14Ac peptide displacement; note: nearly all actives have a fitted effect of over 60% in size
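Inhibition is scored as reduced AlphaScreen emission. The BAZ2B/b-H3(5-23)K14Ac complex (50 nM each) in PBS pH 7.4, 0.01% Tween-20 meets compound (up to 110 uM) for 30 min at RT before bead addition.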
HP1b chromo inh: inhibitors of HP1-beta chromodomain binding to methylated histone tails | AlphaScreen HP1-beta / biotin-H3K9me3 peptide binding | Potency, µM (highest dose often 114 µM), most hits filed as inhibitors | 390,000 compounds, 0.56% hits | AID 540317; note: nearly all actives have a fitted effect of over 70% in size
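HP1-beta protein (50 nM final) preincubated 30 min at room temperature with biotinylated H3(1-18)K9me3 peptide (50 nM) in PBS pH 7.4, 0.01% Tween-20, then compound added for 30 min. AlphaScreen streptavidin donor/nickel chelate acceptor beads (10 ug/mL final), 30 min dark, luminescence read.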
Each line names hits and unclear results; the compound was inactive in the other large screens. A selection: hits, their analogues and other compounds. The true share with any hit is near 12%. Calls come from the whole dose curve; as a rule, active = well fitted curve in the direction sought with a large enough effect; inconclusive = small, poorly fitted or top-dose-only effect, or another doubt; inactive = no such curve, though single readings can be large; an effect the other way counts as inactive or inconclusive.

O=C(CSc1ccc(-c2ccccn2)nn1)NCc1ccc(F)cc1	JMJD2A Tudor 7.9µM, BAZ2B block 3.2µM
CC(OC(=O)c1cccc(-n2cnnn2)c1)C(=O)Nc1ccc(N(C)C)cc1 (centres undefined)	G9a inh 7.1µM (no result: Sfp PPTase inh)
COc1cc(C(=S)N2CCOCC2)ccc1OC(=O)c1cc(OC)c(OC)c(OC)c1	G9a inh 14.1µM, Sfp PPTase inh 50.1µM (no result: TDP1 block)
CCN(CC)S(=O)(=O)c1ccc2c(c1)N(CC(=O)Nc1ccccc1F)C(=O)C1CCCN21 (centres undefined)	none (no result: Sfp PPTase inh)
c1ccc(-c2cc(-c3ccccc3)ncn2)cc1	none (no result: G9a inh, TDP1 block, Sfp PPTase inh, BAZ2B block)
CCC1CCCCN1C(=O)c1sc(-n2nc(C)c(Cc3ccccc3)c2C)nc1C (centres undefined)	none (no result: Sfp PPTase inh)
Cc1ccc(Cl)cc1NS(=O)(=O)c1cc2c(cc1F)NC(=O)CC2	none (no result: G9a inh, Sfp PPTase inh, BAZ2B block, HP1b chromo inh)
OC(COCc1cccs1)CN1CCN(c2ccccc2Cl)CC1 (centres undefined)	none
S=c1[nH]nc(-c2ccccn2)n1/N=C/c1cccs1	JMJD2A Tudor 3.5µM, G9a inh 3.2µM, BAZ2B block 8.9µM
Cc1cccn2c(=O)nc(SCC(=O)N3CCC(Cc4ccccc4)CC3)nc12	G9a inh inconclusive (no result: TDP1 block, Sfp PPTase inh)
COCCC(=O)Nc1ccc2c(c1)CN(C(=O)c1ccc(CSC)o1)CC2	G9a inh 50µM (no result: TDP1 block)
Cc1ccc(Cl)cc1NC(=O)C1CCN(c2nc3ccccc3n3cccc23)CC1	none (no result: Sfp PPTase inh)
Cc1c(Cl)cccc1NC(CC(=O)c1ccccc1)C(=O)OCC(=O)c1cccs1 (centres undefined)	G9a inh 35µM, Sfp PPTase inh 8.9µM
CCC1C(O)=C(c2ccccn2)C(=N)N1c1ccccc1 (centres undefined)	G9a inh 22µM, BAZ2B block inconclusive
Cc1ccc(NC(=S)N(CCCN2CCCC2)Cc2cccn2Cc2ccc(Cl)cc2)cc1Cl	JMJD2A Tudor inconclusive, G9a inh 32µM, BAZ2B block inconclusive
CCn1ccc2cc(S(=O)(=O)N3CCC(C(=O)NCc4ccc(OC)cc4)CC3)ccc21	none (no result: Sfp PPTase inh)
CCOC1(OCC)N=C(N)C2(C#N)C(c3cccc(C)c3)C12C#N (centres undefined)	G9a inh 40µM
CCOc1ccccc1OCCCC(=O)NNC(=O)c1nn(C)c(=O)c2ccccc12	none (no result: Sfp PPTase inh)
CC(=O)N1CCC2(CC1)OC(=O)C(C)=C2C(=O)Nc1ccccc1C(F)(F)F	none (no result: Sfp PPTase inh)
COCCCC1CCN(C(=O)c2cc(COc3cc(C)ccc3C)on2)CC1	none (no result: G9a inh)
O=C1CC(NCC2CCCO2)C(=O)N1c1ccc(F)cc1 (centres undefined)	G9a inh 50µM
COc1ccc(S(=O)(=O)N2CCCCCC2)cc1C(=O)NCc1cccs1	none (no result: Sfp PPTase inh)
O=C(CC1CCCCC1)NCCOc1ccccc1	JMJD2A Tudor 50µM
COc1ccccc1CNC(=O)c1ccc2c(=O)n(CCCN3CCCC3=O)c(=S)[nH]c2c1	BAZ2B block inconclusive
COc1ccc(NC2CCCN(C(=O)CCc3scnc3C)C2)cc1 (centres undefined)	G9a inh inconclusive
N#Cc1ccc(CN2CCN(c3ccc(S(=O)(=O)N4CCCC4)cn3)CC2)cc1	none (no result: Sfp PPTase inh)
COc1ccc2[nH]c3c(c2c1)CCNC3C1CC=C(C)CC1 (centres undefined)	none
COc1ccc(C(c2nnnn2C(C)(C)C)N2CCN(c3nc4ccccc4s3)CC2)cc1OC (centres undefined)	BAZ2B block 79µM
COC(=O)c1sccc1S(=O)(=O)N(CC(=O)Nc1cc(F)ccc1F)c1ccc(C)c(C)c1	none (no result: Sfp PPTase inh)
Cc1sc2ncnc(N3CCCC(C)C3)c2c1C (centres undefined)	G9a inh 56.2µM
CC(C)(C)NC(=S)N/N=C\c1ccc(-c2ccc([N+](=O)[O-])cc2)o1	JMJD2A Tudor inconclusive, Sfp PPTase inh 32µM, BAZ2B block inconclusive (no result: TDP1 block)
O=C(O)Cn1c2c(c3ccccc31)CSc1ccc(Cl)cc1-2	JMJD2A Tudor inconclusive, G9a inh inconclusive, Sfp PPTase inh 20µM, BAZ2B block inconclusive (no result: TDP1 block)
COC(=O)CCCC1=CC2=C(c3ccccc3)C(=O)C(C)(OC(=O)C3CCCC3)C(=O)C2=CN1CCCOC(C)C (centres undefined)	none (no result: JMJD2A Tudor, G9a inh, BAZ2B block, HP1b chromo inh)
